Compound activity from PubChem.
Hits are enriched below; roughly 4.3% of the tested compounds scored in any of these assays.
CHOP inhibitor = inhibitors of CHOP promoter induction, primary screen, cell-based, unfolded protein response, luciferase reporter | inhibition, % at 10 µM | CHO-K1 CHOP-promoter luciferase, tunicamycin-induced, 15-18 h | 220,000 tested, 3.8% active | AID 2732, 2010;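 active = compounds that reduced the stress-induced luciferase reporter signal by more than about 70% of percent inhibition, limit read from the data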
HIF-2a block = HIF-2a reporter inhibitors, primary screen, luminescence, 786-0 RCC cells. inhibition, % at 18.8 µM. 786-0 RCC cells HIF-2a reporter, luciferase luminescence, overnight. AID 624352, 2012. 360,000 tested, 0.72% active;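 active = inhibition of the luminescence signal of 40% or more relative to plate controls, in a single-dose primary screen at 18.75 µM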
TRPM1 prom inh = inhibitors of MITF-dependent TRPM1 promoter reporter, primary screen, cell-based, SK-MEL-5, single point, luciferase; SK-MEL-5 TRPM1 promoter luciferase, 24 h; inhibition, % at 12.5 µM; 330,000 tested, 0.83% active;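 active = mean inhibition across replicates of 60% or more, whatever share of single replicates reaches that level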
Peg3 promoter = Peg3 promoter-driven luciferase inhibitors, primary screen, cell-based, HeLa, luciferase luminescence. HeLa PEG-Prom luciferase reporter, overnight. inhibition, % at 20 µM. 360,000 tested, 1.7% active. AID 588405, 2011;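 active = inhibition of at least 50% at 20 µM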
KKLEB tox = cytotoxicity in KKLEB CF airway cells, primary screen, cytotoxicity control for CF NF-kB inhibitor project, cell-based, uHTS, fluorescence assay plates. KKLEB CF airway cells viability, ATPlite luminescence, overnight; hits give low values; cells stimulated with P. aeruginosa culture filtrate. activity change (cytotoxicity), % at 5 µM. 360,000 tested, 0.36% active;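 active = corrected activity change at or below -50% at 5 µM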
CF NFkB block = inhibitors of PAF-induced NF-kB signaling, primary screen, cell-based, GFP fluorescence, uHTS. AID 588850, 2011. KKLEB NF-kB-GFP reporter, GFP fluorescence overnight. inhibition, % at 5 µM. 360,000 tested, 0.86% active;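 active = at least 50% inhibition at 5 µM, scaled per plate between neutral and stimulator controls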;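 also: PAF is a Pseudomonas aeruginosa culture filtrate used as stimulus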
Numbers stand for hits; . = inactive; / = no result shown; ! = a repeat was not active.

SMILES	CHOP inhibitor	HIF-2a block	TRPM1 prom inh	Peg3 promoter	KKLEB tox	CF NFkB block
Cc1ccc(NC(=O)Cn2c([N+](=O)[O-])cnc2C)cc1Cl	/	.	.	.	.	.
CCCCn1c(N)c(N(CCC(C)C)C(=O)COC(=O)c2ccc([N+](=O)[O-])s2)c(=O)[nH]c1=O	/	.	80	.	.	.
COc1cccc(NC(=O)C(=O)N/N=C/c2cc(C)n(-c3ccc(Cl)c(Cl)c3)c2C)c1	78	.	.	.	.	.
COc1cc(NC(=O)COc2ccc(-n3ccnc3)cc2)cc(OC)c1	.	.	.	.	.	.
CC(=O)N(c1ccc2oc(=O)sc2c1)S(=O)(=O)c1ccccc1	.	.	.	.	.	.
O=C1c2c(O)ccc(O)c2C(=O)c2c(NCCNCCO)ccc(NCCNCCO)c21	.	62.6	94.6	99.6	.	81.9!
CC(NC(=O)CCCc1ccccc1)c1ccncc1 (stereo unspecified)	/	.	.	.	.	.
Cc1ccc2nc(N3CCN(c4cccc(C)c4C)CC3)c3nnnn3c2c1	.	.	.	.	.	.
CCCCCCCN(c1ccccc1)[C@@H]1C[C@H]2CCCC(=O)N3CC[C@@H](C1)[C@@H]23	/	.	.	87	.	.
Cc1ccc2c(Cl)cc(Cl)c(O)c2n1	/	.	73	.	.	52
Cc1cc(C)c(C)c(OC(=O)c2sc(Cl)nc2C)c1	.	.	.	90	.	.
CN(C)CC/C=C1\c2ccccc2Sc2ccc(Cl)cc21	.	.	.	.	.	.
CC(=O)Nc1ccc(NC(=O)C(C)OC(=O)C2(c3ccccc3F)CCCC2)cc1 (stereo unspecified)	/	.	.	.	.	.
CC(=O)c1ccc(OC(=O)/C=C/c2ccccc2)cc1	/	.	.	.	.	.
O=c1[nH][nH]c(=O)c(Cl)c1Cl	/	.	.	.	.	.
COC(=O)c1c(NC(=O)CN2CCN(Cc3ccc4c(c3)OCO4)CC2)sc(C)c1C	80	.	.	.	.	.
COc1ccccc1N1CC(C(=O)Nc2ccc(N3CCOCC3)cc2)CC1=O (stereo unspecified)	/	.	.	.	.	.
COc1ccc(-c2c(C#N)c(N)nc3c2CCC3)cc1	.	.	.	.	.	.
COc1ccc(Cl)cc1NC(=O)c1nc2nc(C)cc(C(F)F)n2n1	73.6	.	/	.	.	.
O=C(Oc1c(Cl)cc(Cl)c2cccnc12)c1ccco1	.	.	.	56	.	.
COc1ccc(-c2noc(Cc3ccc(Cl)cc3)n2)cc1OC	85.8	.	.	.	.	.
COc1ccc2c(=O)c3c(=O)n(Cc4ccco4)c(-c4ccco4)nc3oc2c1	.	.	.	.	.	.
OC(c1cc(-c2ccc(Cl)cc2)nc2ccccc12)C1CCCCN1 (stereo unspecified)	.	.	.	109	.	.
Cc1cc(N)n2ncc(-c3ccccc3)c2n1	.	.	.	.	.	.
COc1ccc2c(CC(=O)Nc3ncc(C)s3)coc2c1	.	.	.	65	.	.
SMILES	CHOP inhibitor	HIF-2a block	TRPM1 prom inh	Peg3 promoter	KKLEB tox	CF NFkB block
CCOC(=O)C1=C(COC(=O)Cc2ccccc2[N+](=O)[O-])NC(=O)NC1C (stereo unspecified)	/	.	/	.	.	.
CCOC(=O)c1c(/N=C/N(C)C)sc(/C=N/Nc2ccccc2)c1-c1ccccc1	82	.	.	.	.	.
O=C(OCc1ccccc1)N1CCC2CC1c1cc(NCCc3ccccc3)ccc12 (stereo unspecified)	/	.	.	.	.	.
Cc1nn(-c2ccccc2)c(Cl)c1C(=O)Nc1nnc(C2CCCC2)s1	80	.	.	.	.	.
Cc1ccc(-n2cc(CN(C)Cc3nccn3C)c(-c3ccc(F)cc3)n2)cc1	.	.	.	.	.	.
O=S(=O)(c1ccc(Cl)cc1)N1CCN(Cc2c[nH]c3ccccc23)CC1	71	.	.	.	.	.
Cc1nc2sc3c(c2c2nc(-c4ccco4)nn12)CCCC3	.	/	/	/	/	/
CSc1nc2c(c(-c3ccc(O)cc3)c1C#N)CCC2	86	.	.	.	.	.
CCC1CCCCN1CCCNC(=O)c1cn(CC)c2ccc(S(=O)(=O)N3CCc4ccccc4C3)cc2c1=O (stereo unspecified)	.	.	.	77	.	.
COC(=O)C1=C(O)/C(=C\c2ccc(CNC(=O)C(=O)Nc3ccc(C)c(C)c3)o2)N=C1C	73	.	.	.	.	.
COc1ccnc(Oc2ccccc2)c1C(=O)N/C=N/OCc1ccc(F)cc1Cl	.	.	.	57	.	.
CCCCCc1cc(=O)oc2c(C(CCN3CCCC(C)C3)c3ccc(N(C)C)cc3)c(OC)cc(OC)c12 (stereo unspecified)	84	.	.	94	.	.
Cc1ccc(C(O)c2ncc(-c3ccccc3F)[nH]2)c(C)c1 (stereo unspecified)	/	.	/	.	.	.
Cc1cc(C)cc(C(=O)NCCCN2CCOCC2)c1	/	.	.	.	.	.
O=C(Cc1cccc(NC(=O)C2CCCN(C(=O)C3CCC3)C2)c1)Nc1cccc(C(=O)N2CCCC2)c1 (stereo unspecified)	/	.	.	.	.	.
CCOC(=O)c1cnc2ccc(OCC)cc2c1N1CCN(c2ccccc2OC)CC1	88	.	.	.	.	.
CCC(C)Nc1nc(Cl)nc(N(C#N)CN2C(=O)c3ccccc3S2(=O)=O)n1 (stereo unspecified)	.	.	69	.	.	.
CCCOC(=O)c1ccc(Oc2c(-c3ccc(OC)cc3O)n[nH]c2C)cc1	91	.	.	.	.	.
CC(C)C(N)c1csc(NC(=O)Nc2ccc(OC(F)(F)F)cc2)n1 (stereo unspecified)	/	.	/	97	.	.
COc1ccc(C2CC(=O)Oc3cc(OC)ccc32)cc1 (stereo unspecified)	/	.	.	.	.	.
CCOC(=O)CSc1nc2ccc(NC(C)=O)cc2s1	90	.	.	.	.	.
S=C(NN=Cc1ccccn1)N(Cc1ccccn1)Cc1ccccn1	/	.	74	.	.	.
COc1cccc(C2CC(c3cccs3)=NN2C(=O)CSc2nc3c(cnn3-c3ccc(F)cc3)c(=O)[nH]2)c1OC (stereo unspecified)	.	.	.	.	.	.
CCC1(C)Cc2c(sc3nnn(CC(=O)Nc4cccc5ccccc45)c(=O)c23)CO1 (stereo unspecified)	.	.	.	56	.	.
